CYP2C19 activ – activators of human cytochrome P450 2C19 | 96,000 tested, under 10 active | P33261 | recombinant CYP2C19, luciferin-H EGE luminescence; hits give high values; 0 = fully inhibited enzyme, 1 = untreated enzyme | activation factor at 5 µM;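 active means activation factor of at least 2 at 5 µM in the primary screen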;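 further: 0 = wells with 2.5 mM tranylcypromine and 1 = vehicle-only wells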
PostGolgi ctrl – yeast control strain growth, post-Golgi counter-screen. inhibition, % at 10 µM. efflux-deficient yeast background strain, growth absorbance A615, 16 h. 98,000 compounds, 5% hits. AID 738
PostGolgi yeast – growth inhibition of a yeast mutant, post-Golgi transport screen | post-Golgi transport phenotypic cell assay | 98,000 compounds, 0.9% hits | inhibition, % at 10 µM;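 further: yeast cells grown in 1536-well plates; yeast grown about 18 h at 30C before absorbance read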
CYP2C19 inh – human CYP2C19 inhibition; CYP2C19 Supersomes, luciferin-H EGE luminescence, 30 min; inhibition, % at 5 µM; 96,000 compounds, 21% hits;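 active means CYP2C19 inhibition above a set limit at 5 µM in the primary screen, cut at about 50% in these data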;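 further: plate controls were negative control wells for no effect and 2.5 mM tranylcypromine positive control for full effect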
CYP2C9 activ – CYP2C9 (human) activation | P11712 | recombinant CYP2C9, luciferin-H conversion, luminescence; hits give high values; factor 1 = untreated enzyme, 0 = blocked | activation factor at 5 µM | 96,000 compounds, 1.4% hits | AID 1024;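 active means activation factor of 2 or more for CYP2C9 at a 5 µM dose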;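 further: 0 = sulfaphenazole-blocked wells and 1 = vehicle-only wells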
Target sequence (P11712 whole entry, looked up): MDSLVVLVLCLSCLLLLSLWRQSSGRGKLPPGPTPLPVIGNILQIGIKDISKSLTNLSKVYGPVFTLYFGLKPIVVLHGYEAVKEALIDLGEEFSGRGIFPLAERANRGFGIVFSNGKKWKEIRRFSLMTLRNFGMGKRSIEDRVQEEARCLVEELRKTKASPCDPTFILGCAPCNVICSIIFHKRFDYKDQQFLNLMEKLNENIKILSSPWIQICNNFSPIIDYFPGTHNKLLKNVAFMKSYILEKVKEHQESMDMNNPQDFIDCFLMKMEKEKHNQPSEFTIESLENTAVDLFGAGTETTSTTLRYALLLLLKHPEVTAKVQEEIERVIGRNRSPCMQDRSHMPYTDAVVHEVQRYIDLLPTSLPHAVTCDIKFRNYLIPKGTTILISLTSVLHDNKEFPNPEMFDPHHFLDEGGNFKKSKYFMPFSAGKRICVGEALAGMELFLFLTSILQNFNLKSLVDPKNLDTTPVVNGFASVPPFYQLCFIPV
CYP2C9 inh – blocks human cytochrome P450 2C9; P11712; CYP2C9 Supersomes, luciferin-H conversion, luminescence; inhibition, % at 5 µM; 96,000 compounds, 20% hits; AID 777;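 active means blocking of liver enzyme CYP2C9 beyond about 50% at 5 µM, limit read from the data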
Starred values were filed as active, the others as inactive; x = no result given. An excerpt weighted towards active compounds, which were near 32% of everything screened. Unless noted, no stated cut-off is given here; in the data, active means inhibition above about 30%; inactive means the rest.

SMILES	CYP2C19 activ	PostGolgi ctrl	PostGolgi yeast	CYP2C19 inh	CYP2C9 activ	CYP2C9 inh
CCOC(=O)N1CCN(c2c(Nc3ccc4c(c3)OCCO4)c(=O)c2=O)CC1	0.9	x	-4.0	10.7	2*	-103.0
Cc1c(S(=O)(=O)N2CCOCC2)c(=O)n(C)c(=O)n1C	0.9	4.2	8.4	9.8	1	1.2
Cn1c(-c2c(N)n(CCCc3ccccc3)c3nc4ccccc4nc23)nc2ccccc21	0.6	17.1	25.3	35.9	0.5	45.9
COc1ccccc1N=c1scc(-c2ccc3c(c2)NC(=O)CO3)n1CC1CCCO1 (stereo unspecified)	0.7	1.4	7.7	27.0	0.8	20.9
C/C(=N\O)C(=O)NCCCNCCCN(C)C	1.2	-2.1	3.3	-22.0	1.3	-30.8
CCOC(=O)c1cnn(-c2ncnc3c2oc2ccccc23)c1N	0.7	x	x	27.3	0.7	31.3
Cc1noc(NS(=O)(=O)c2ccc(NC(=O)CSc3nc4c(cc3C#N)CCCCC4)cc2)c1C	1.1	7.6	3.2	-7.1	0.8	23.7
Cc1cc(C)c(C)c(S(=O)(=O)NCc2cccnc2)c1C	0.8	2.9	2.8	23.3	0.8	20.2
COc1cccc(CSc2nnc(CSc3nc4nc(C)cc(C)n4n3)s2)c1	0	13.2	0.5	97.8*	0.6	44.0
COC(=O)c1ccc(C)c(NC(=O)C2COc3ccccc3O2)c1 (stereo unspecified)	0.2	1.2	-5.8	78.5*	0.2	79.4*
CSCC[C@H](NC(=O)OC(C)(C)C)c1nnc(SCc2ccc(F)cc2)o1	0.1	-0.5	21.1	88.1*	0.2	78.4*
Cc1ccc2c(c1)nnn2C1CCN(S(=O)(=O)c2ccc(C(=O)N(C)C3CCCCC3)cc2)CC1	1	20.5	3.5	-0.7	1	-4.9
Cc1cccc(N2C(=O)CC(Sc3nc(-c4ccccc4)c4cc(Cl)ccc4n3)C2=O)c1 (stereo unspecified)	0.7	25.3	-2.1	25.1	0.4	58.3*
CCN(CCCn1c(=S)[nH]c2ncccc2c1=O)c1ccccc1	1	4.1	-6.8	0.4	1.4	-36.4
COC(=O)c1ccccc1NC(=S)NC(=O)COc1ccccc1Cl	0.8	31.4*	-1.4	23.6	1.1	-8.6
COc1cc(C(=O)N2CCN(S(=O)(=O)c3ccc(C)cc3)CC2)ccc1OCc1c(C)noc1C	0.3	3.6	-1.0	70.1*	0.4	55.5*
COCCSc1nc2sc3c(c2c(=O)n1-c1ccccc1)CCN(C)C3	0	17.9	-7.2	98.2*	0.7	33.2
NC(=S)Nc1ccc(Oc2ccc(NC(N)=S)cc2)cc1	1	5.6	0.8	-4.6	0.9	12.5
CC(=O)NCc1ccc(-c2csc(N)n2)s1	1	9.6	-1.3	-2.1	0.9	10.9
O=C(NCc1ccco1)c1cc(-c2ccncc2)nc2ccccc12	0.2	9.5	14.1	80.2*	0.4	57.3*
CC(C)c1nc2ccccn2c1NC1CCCCC1	0.9	1.1	0.2	8.1	1	-4.5
CCOc1ccccc1C(=O)NCc1ccc2c(c1)OCO2	0	9.5	12.1	98.0*	0.6	41.7
C=CCOc1ccc(C2C(C(=O)c3ccco3)=C(O)C(=O)N2Cc2cccnc2)cc1 (stereo unspecified)	1	25.2	-3.7	1.7	0.6	38.8
Cc1nonc1NC(=O)OC1CCCCC1	0.8	1.8	9.2	16.6	1	2.7
O=C(CCn1c(=O)sc2ccccc21)Nc1nccs1	0.2	2.4	0.8	83.7*	1.1	-9.1
SMILES	CYP2C19 activ	PostGolgi ctrl	PostGolgi yeast	CYP2C19 inh	CYP2C9 activ	CYP2C9 inh
O=C(CSc1nnc(Cc2cc(=O)[nH]c(=O)[nH]2)n1-c1ccc(F)cc1)N1CCCCC1	1	3.2	2.4	1.6	0.9	11.8
O=C(COn1nnc2ccc(Cl)cc21)NCc1ccccc1	0.5	11.2	20.7	47.1	1.2	-15.8
CCN1CCc2nc(SCC(=O)Nc3ccc(OC)cc3)c(C#N)cc2C1	1	-7.1	-7.8	3.9	0.3	72.9*
C=CCNc1nc(SC)nc2ccsc12	0.9	4.3	-7.3	11.5	2.3*	-128.7
Cc1cccc(N2CCN(C(=O)C3CCCN(S(=O)(=O)c4cnc[nH]4)C3)CC2C)c1 (stereo unspecified)	x	2.7	1.0	x	x	x
O=C(CCn1c(=O)c2sccc2n(Cc2cc(=O)n3ccccc3n2)c1=O)NCc1ccco1	1.1	3.2	9.4	-8.9	0.8	19.6
CC1=NN(c2nc(-c3ccc(Cl)cc3)cs2)C(=O)C1	1.1	0.6	10.2	-8.2	0.4	59.5*

Compound activity deposited in PubChem BioAssay by several laboratories.
